Reference: the supplement of paper PMC6555819

Test system: VDR homodimer (NR concentration 270 nM)
Assay: PBM binding z-score (relative to random genomic background probes); higher = stronger binding; sequences stand for … in GC…GCGATTGACAGCGTAGAATGAAGG
Method in brief: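 Probes were double-stranded and carried 34-nt variable regions with direct-repeat seeds, single-nucleotide variants, half-site ablations and random human genomic background sequences, printed on custom Agilent 4×180K protein-binding microarrays. Arrays were incubated 1 h with ligand-free nuclear receptor dimers in PBS pH 7.4, 2% milk, 0.02% Triton X-100, 1 mM DTT, 0.2 mg/mL BSA and 0.4 mg/ml salmon testes DNA. Antibodies against each partner (one per run) detected binding, and scanned fluorescence was regression-normalized. Binding z-scores use the random background probes as reference.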

| Sequence | PBM binding z-score |
| --- | --- |
| TATACAGGGTCAAAGGCCAGGGTACGAATGTCGA | 3.31 |
| TCTAGGAGGCCAGAGGGTCACTCAAGAGGTACGG | 0.313 |
| TCATATAGGTATACAGGTGAAAGTCCGTAAGTTA | 0.541 |
| TTACCTAGGTGAGCTGAGGTCGTTGATCCAACTC | 1.73 |
| CGTCCAAGGTCAGCAGGGCAGTGAAAGCGACGTG | 1.02 |
| ACTATTAGTTGAGACGAGGGGAACCGATAGGTTG | 0.00117 |
| ATCTCTTGGTAAAGTTCAGTGAAAGATCGATAGA | 2.21 |
| CCTAGCAGGCCAGGGTCACTCATGCATTTCGCTT | 1.31 |
| ATCGAAAGGCCGAGGTGAGTATAGAGAAAGGGAA | -0.433 |
| TCATATAGGAAAACAGGTGAAAGTCCGTAAGTTA | 0.639 |
| TAATATAGGTAAAGGTGAAAGTCGAACGATATGA | 0.489 |
| CCTATTAGTTGACCATAAGGGCAACCGAAGCTCG | 1.07 |
| CGTACTAGGTCAAGGACAGTGAATCTCCGCACGC | 0.444 |
| GCTATTAGTTGAAAGGGCAGCCGAATGATTCTCG | -0.507 |
| GCTAGCAGGCCAATTGGGTCACTCAATGACGGGC | -0.328 |
| CAGCCTATGTCAGGGCCAGTATAGGAGGAACGTT | -0.529 |
| TGAATGAGGATATAAGATCAGGGAACGTTGCAAA | -0.0248 |
| ACTAGCTGGCCAAGTTTGGGTCACTCAAACAAAG | -0.123 |
| TCATATAGGTAAACAGGTGAAAGACCGTAAGTTA | 0.225 |
| CGAACGAGGGCATGAATTGATAGCAAATGCCGAT | 0.297 |
| AGAACGAGGGCAATGAGTTGATAGAACGGGTGGC | 2.82 |
| AGTCAAAGTTCATCTAGGTAACGTAAGATATGCT | 4.94 |
